The list is not random: actives were taken first. Their share in the collection is about 1.3%.
HTT prom inh = inhibits huntingtin promoter activity; HEK293 HTT promoter firefly luciferase reporter, 24 h; Potency, µM (doses to about 57.5 µM), for inactives: at the highest dose activity change, negative = inhibition, most hits filed as inhibitors; actives 0.93% (n = 48,000); AID 1508623; note: nearly all actives have a fitted effect of over 50% in size
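Firefly luciferase signal from promoter-reporter HEK293 cells was scaled between vehicle (0%) and zero RLU (-100%). Compounds were tested at final concentrations of up to 57.5 uM over 24 h at 37 degrees C. PTC124 at 50 uM final served as control inhibitor.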
FH mod = Identification of activators of human fumarate hydratase by quantitative high-throughput screening | FH coupled MDH/diaphorase resazurin fluorescence, 15 min | Potency, µM (series often up to 79.9 µM), for inactives: at the top dose activity change, negative = inhibition, actives largely listed as inhibitors | actives 0.22% (n = 54,000); note: % is set by controls: 0 for no effect and ±100 for the full control effect; the screen sought activators but most active calls are inhibition curves; nearly all actives have a fitted effect of over 45% in size
HTT-AS promoter = activates huntingtin-antisense promoter activity; HEK293 HTT-AS promoter firefly luciferase reporter, 24 h; response scale: percent change from vehicle, -100% = no light; Potency, µM (doses to about 57.5 µM), for inactives: at the highest dose activity change, positive = activation, actives largely listed as activators; actives 0.24% (n = 48,000); note: nearly all actives have a fitted effect of over 55% in size
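HEK293 Fluc reporter, 2,500 cells/well, 24 h pre-culture; cpds up to 57.5 uM final, 24 h 37 degrees C; Dual-Glo, 10 min RT; normalized vehicle = 0%, zero RLU = -100%.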
GALC G270D act = raises human GALC G270D mutant activity in cells; P54803; 145M-Twi-hGALC-G270D cells (Twitcher mouse brain line with human GALC G270D), HMU-beta-Gal fluorescence, 48 h; Potency, µM (top dose mostly 57.5 µM), most hits filed as activators; actives 0.1% (n = 45,000); AID 1159614; note: 0% is about no effect; nearly all actives have a fitted effect of over 65% in size
Target sequence (P54803 whole entry G286D): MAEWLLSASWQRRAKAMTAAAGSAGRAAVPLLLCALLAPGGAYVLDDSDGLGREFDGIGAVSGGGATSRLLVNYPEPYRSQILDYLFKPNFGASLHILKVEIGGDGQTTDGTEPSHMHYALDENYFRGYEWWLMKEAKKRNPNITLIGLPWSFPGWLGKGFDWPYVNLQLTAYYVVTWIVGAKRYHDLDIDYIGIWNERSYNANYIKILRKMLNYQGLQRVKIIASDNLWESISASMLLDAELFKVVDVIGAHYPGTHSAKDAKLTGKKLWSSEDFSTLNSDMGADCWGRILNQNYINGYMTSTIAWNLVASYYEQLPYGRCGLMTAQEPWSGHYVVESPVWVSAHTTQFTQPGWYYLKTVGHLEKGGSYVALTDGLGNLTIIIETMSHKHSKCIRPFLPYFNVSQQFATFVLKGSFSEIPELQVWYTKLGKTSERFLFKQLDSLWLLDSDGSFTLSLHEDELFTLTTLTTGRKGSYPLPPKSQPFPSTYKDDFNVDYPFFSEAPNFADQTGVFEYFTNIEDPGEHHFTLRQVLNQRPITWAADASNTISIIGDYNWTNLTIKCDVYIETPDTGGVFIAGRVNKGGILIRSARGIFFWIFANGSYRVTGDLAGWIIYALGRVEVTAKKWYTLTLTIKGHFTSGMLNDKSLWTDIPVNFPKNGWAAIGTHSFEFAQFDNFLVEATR
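Fluorogenic HMU-b-Gal hydrolysis (0.1 mM final, pH 5.2 citrate-phosphate with 1 mg/mL sodium taurocholate; carbonate stop buffer) measures mutant GALC activity after compound treatment of live 145M-Twi Twitcher brain cells stably carrying human GALC-G270D, with wild-type GALC line alongside; activation sought.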
Numbers without * were called inactive; ! = not active in a repeat; [ ] = dose if it differs, or a comment. Calls come from the whole dose curve; as a rule, active = well fitted curve in the direction sought with a large enough effect; inconclusive = small, poorly fitted or top-dose-only effect, or another doubt; inactive = no such curve, though single readings can be large; an effect the other way counts as inactive or inconclusive. Potency is the fitted concentration of half-maximal effect.

For COc1ccccc1Cn1c(CNS(=O)(=O)c2ccc(CC(C)C)cc2)nc2cccnc21 the results were HTT prom inh -24.1%, FH mod -19.5%, HTT-AS promoter -29.0% and GALC G270D act inactive.
`Cc1ccc(NC(=O)c2oc3c(c2C)-c2[nH]ncc2CC3)c(Cl)c1` gave HTT prom inh 74.1%, FH mod -36.9%, HTT-AS promoter 2.24µM* and GALC G270D act inactive.
For COc1cc(C2CC(=O)N(Cc3cccc(F)c3)c3ccccc3S2)cc(OC)c1OC (configuration not stated) the results were HTT prom inh 20µM*, FH mod -15.8%, HTT-AS promoter -69.0% and GALC G270D act inactive.
`Cc1noc2ncnc(NCc3cccc(Cl)c3)c12` gave HTT prom inh inconclusive, FH mod -6.0%, HTT-AS promoter -39.3% and GALC G270D act inactive.
For CCC1CCc2nc3sc(C(=O)Nc4cccc(C(F)(F)F)c4)c(N)c3cc2C1 (configuration not stated) the results were HTT prom inh -24.1%, FH mod -4.0%, HTT-AS promoter -24.2% and GALC G270D act 10µM*.
Screening CCOc1ccc(C2Nc3c(C)cccc3-c3cc(C)nn32)cc1 (configuration not stated) returned HTT prom inh inconclusive, FH mod inconclusive, HTT-AS promoter -26.1% and GALC G270D act 25.1µM*.
For CCN(CC)c1sc(S(=O)(=O)c2ccccc2)nc1S(=O)(=O)c1ccc(C)cc1 the results were HTT prom inh -38.2%, FH mod -10.9%, HTT-AS promoter -27.6% and GALC G270D act inactive.
Screening CCOc1ccc(CCNC(=O)CCc2c(C)nc3cc(-c4ccccc4OC)nn3c2C)cc1 returned HTT prom inh 12.6µM*, FH mod -26.0%, HTT-AS promoter -81.2% and GALC G270D act inactive.
For Cc1ccc(S(=O)(=O)NCC(Nc2cccc(Cl)c2)c2ccccc2)cc1 (configuration not stated) the results were HTT prom inh 25.1µM*, FH mod inconclusive, HTT-AS promoter -56.4% and GALC G270D act inactive.
`O=C(Nc1cccc(C(F)(F)F)c1)Nc1cccs1` gave HTT prom inh -22.5%, FH mod -8.3%, HTT-AS promoter -4.7% and GALC G270D act inactive.
Screening COc1cc2ccccc2cc1C(=O)Nc1cccc(-c2nc3cc(C)c(C)cc3o2)c1 returned HTT prom inh 7.08µM*, FH mod -2.1%, HTT-AS promoter -74.4% and GALC G270D act inactive.
Cc1ccc(-n2ncc3c(NCCO)ncnc32)cc1Cl was read as HTT prom inh 61.9%, FH mod -7.1%, HTT-AS promoter inconclusive and GALC G270D act inactive.
`CS(=O)(=O)N1CCc2cc(C(=O)Nc3ccc(S(N)(=O)=O)cc3)ccc21` gave HTT prom inh -14.9%, FH mod -4.6%, HTT-AS promoter 0.3% and GALC G270D act inactive.
For Cc1nc(-c2ccc(Cl)cc2)sc1CCNC(=O)Cc1ccc(F)cc1 the results were HTT prom inh 31.6µM*, FH mod -4.9%, HTT-AS promoter -38.2% and GALC G270D act inactive.
For Cc1cc2c(C(C)C)c(O)c(O)c(C=O)c2c(O)c1-c1c(C)cc2c(C(C)C)c(O)c(O)c(C=O)c2c1O the results were HTT prom inh inconclusive, FH mod 28.2µM*!, HTT-AS promoter -88.7% and GALC G270D act inactive.
`O=C(Nc1cccc(C(F)(F)F)c1)c1cc(-c2ccc(Cl)cc2)on1` gave HTT prom inh -5.7%, FH mod 1.5%, HTT-AS promoter -7.8% and GALC G270D act inactive.
Screening COc1ccc(OC)c(CCNc2ncnc3onc(C)c23)c1 returned HTT prom inh 15.8µM*, FH mod 17.3%, HTT-AS promoter -71.0% and GALC G270D act inactive.
`CCOC(=O)C1=C(CN2CCN(c3ccc(OC)cc3)CC2)NC(=O)NC1c1ccc(OC)cc1` (configuration not stated) gave HTT prom inh inconclusive, FH mod -9.5%, HTT-AS promoter -24.5% and GALC G270D act inactive.
`Cc1ccc(Cc2c(C)nc3c(-c4ccccc4)c(C)[nH]n3c2=O)cc1` gave HTT prom inh inconclusive, FH mod -1.9%, HTT-AS promoter -41.9% and GALC G270D act inactive.
For CCOc1cccc(C2Nc3ccccc3-c3cc(C)nn32)c1O (configuration not stated) the results were HTT prom inh -17.9%[11.5 µM], FH mod -11.5%, HTT-AS promoter 12.9% and GALC G270D act inactive.
Screening CC(=O)c1cccc(NC(=O)c2noc3c2CSc2ccccc2-3)c1 returned HTT prom inh 51.8%, FH mod 6.1%, HTT-AS promoter 1.41µM* and GALC G270D act inactive.
`COc1cc2c(cc1OC)CN(C(=O)[C@H](C)N[C@@H](CCc1ccccc1)C(=O)O)[C@H](C(=O)O)C2` gave HTT prom inh inconclusive, FH mod 0.8%[53.3 µM], HTT-AS promoter -39.2% and GALC G270D act inactive.
COc1ccc(CNC(=O)c2cnn(-c3ccc(C)cc3)c2-n2cccc2)cc1OC was read as HTT prom inh 15.8µM*, FH mod -4.4%, HTT-AS promoter -37.4% and GALC G270D act inactive.
Screening CCS(=O)(=O)N1CCc2cc(C(=O)Nc3cccc(C(C)=O)c3)ccc21 returned HTT prom inh 20.4%, FH mod -7.0%, HTT-AS promoter 0.2% and GALC G270D act inactive.
Screening Cc1cccc(-c2noc(-c3ccc(N4CCN(C)CC4)c([N+](=O)[O-])c3)n2)c1 returned HTT prom inh 1.41µM*, FH mod -34.4%, HTT-AS promoter -72.8% and GALC G270D act inactive.
`COc1ccc(CCNC(=O)C(=O)NCC(c2cccnc2)N2CCN(c3ccccc3)CC2)cc1` (configuration not stated) gave HTT prom inh 12.6µM*, FH mod -4.2%, HTT-AS promoter -63.7% and GALC G270D act inactive.
For Cc1cc(F)ccc1Nc1nc2ccccc2n2nnnc12 the results were HTT prom inh -14.4%, FH mod -15.5%, HTT-AS promoter -1.6% and GALC G270D act inactive.
Screening O=C1C(SCCO)=C(SCCO)C(=O)c2ccccc21 returned FH mod 7.94µM*.
For COc1ccc(-c2ccc3c(N)c(C(=O)Nc4ccc(C)cc4C)sc3n2)cc1OC the results were HTT prom inh inconclusive, FH mod -13.4%, HTT-AS promoter -37.7% and GALC G270D act inactive.
Cc1ccc(NC(=O)CCCn2c(=O)c3cccn3c3ccccc32)cc1C was read as HTT prom inh -15.3%, FH mod -11.3%, HTT-AS promoter -6.6% and GALC G270D act inactive.
For Cc1cccc(N(C)C(CNS(=O)(=O)c2ccccc2)c2ccccc2)c1 (configuration not stated) the results were HTT prom inh inconclusive, FH mod -23.1%, HTT-AS promoter -30.5% and GALC G270D act inactive.
Screening COc1ccc(OC)c(CCNc2ncnc3onc(-c4ccc(F)cc4)c23)c1 returned HTT prom inh -33.9%, FH mod -18.3%, HTT-AS promoter -40.9% and GALC G270D act inactive.
